Screening results from PubChem.
An excerpt weighted towards active compounds, which were near 0.41% of everything screened.
GLA inh pH 4.5: inhibitors of human alpha-galactosidase A at pH 4.5 | activity change, negative = inhibition, % at 105 µM | P06280 | purified enzyme, 4-MU-alpha-Gal fluorescence, pH 4.5 | 230,000 tested, under 10 active
Target sequence (P06280 whole entry, looked up): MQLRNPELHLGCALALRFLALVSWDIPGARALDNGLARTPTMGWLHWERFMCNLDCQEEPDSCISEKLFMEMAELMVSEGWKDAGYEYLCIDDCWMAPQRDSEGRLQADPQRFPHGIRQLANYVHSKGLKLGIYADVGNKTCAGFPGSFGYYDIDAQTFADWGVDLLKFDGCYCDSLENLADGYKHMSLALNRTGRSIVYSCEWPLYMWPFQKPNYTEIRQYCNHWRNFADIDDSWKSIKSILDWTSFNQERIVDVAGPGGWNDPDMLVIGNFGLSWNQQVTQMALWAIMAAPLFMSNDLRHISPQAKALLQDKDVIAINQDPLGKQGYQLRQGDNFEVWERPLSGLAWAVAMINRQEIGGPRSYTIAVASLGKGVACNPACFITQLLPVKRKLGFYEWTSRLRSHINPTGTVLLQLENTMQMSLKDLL
GAA glycogen mod: inhibitors or activators of human alpha-glucosidase glycogen cleavage | P10253 | recombinant GAA, glycogen substrate, Amplex Red glucose oxidase fluorescence | Potency, µM (series often up to 76.4 µM), most hits filed as inhibitors | 300,000 tested, 0.38% active | AID 2100;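 note: the screen sought inhibitors and activators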
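Recombinant human alpha-glucosidase (4 nM final) hydrolysed bovine liver glycogen (30 ug) for 40 min at 37 C in pH 5.0 citrate/phosphate with 0.01% Tween-20. Released glucose detected by glucose oxidase/Amplex Red, Ex 573/Em 610 nm. Compounds up to 77 uM; AC50 from Hill fits.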
GAA inh: inhibitors of human lysosomal alpha-glucosidase | purified human GAA, 4-MU-alpha-glucoside fluorescence | P10253 | 200,000 tested, 0.005% active | Potency, µM (highest dose often 76.9 µM), usual class: inhibitors
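Endpoint fluorogenic read: 20 min room-temperature reaction of 4 nM human alpha-glucosidase with 400 uM 4-methylumbelliferyl-alpha-D-pyranoside, pH 5.0, quenched with 1M NaOH/1M glycine pH 10. AC50 from Hill modeling.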
N370S GC: inhibits or activates N370S mutant glucocerebrosidase. 330,000 tested, 0.092% active. N370S GC spleen homogenate, 4MU-glucoside fluorescence. Potency, µM (doses to about 59.4 µM), actives largely listed as inhibitors. P04062. AID 2101
aGal spleen mod: inhibitors or activators of human alpha-galactosidase in spleen homogenate | AID 2107 | 240,000 tested, 0.008% active | Potency, µM (top dose mostly 80 µM), usual class: inhibitors | human spleen homogenate, 4MU-alpha-Gal fluorescence, 40 min | P06280
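Spleen homogenate 1 ug + cpd (titration) + 4-MU-alpha-D-galactopyranoside 1 mM; 37C 40 min; 50 mM citrate/phosphate pH 5.0, 0.01% Tween-20; stop pH 10; fluorescence 365/440; AC50 via Hill.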
GAA spleen mod: inhibits or activates alpha-glucosidase in human spleen homogenate. P10253. human spleen homogenate, 4-MU-alpha-glucoside fluorescence. Potency, µM (titrated, usually from 79.9 µM), actives largely listed as inhibitors. 240,000 tested, 0.006% active. AID 2112
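AC50 values come from Hill-equation fits of concentration-response data, normalized to no-enzyme and full-activity controls. Enzyme source: 1 ug human spleen homogenate; 1 mM fluorogenic 4-MU glucoside, pH 5.0 citrate buffer, 37 C, 40 min.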
Large screens that a line does not name were inactive; ! = a repeat was not active. Calls come from the whole dose curve; as a rule, active = well fitted curve in the direction sought with a large enough effect; inconclusive = small, poorly fitted or top-dose-only effect, or another doubt; inactive = no such curve, though single readings can be large; an effect the other way counts as inactive or inconclusive.

Cc1ccc(S(=O)(=O)NNc2nc3ccccc3nc2C(F)(F)F)cc1	GAA glycogen mod 28µM
Cc1ccc(OCCn2cc(C(=S)N3CCCC3)c3ccccc32)cc1C	none
O=C(NNc1nc2c(F)cc(F)cc2s1)C1=COCCO1	GAA glycogen mod 4.4µM
CCCc1ccc(C(=O)NNc2cccc(C)c2)cc1	GAA glycogen mod 16µM (no result: GAA inh)
CC(=O)c1ccc(-c2cccc(C3C4C=CCCC4(C)C(=O)N3Cc3ccccc3)c2)cc1 (stereo unspecified)	none (no result: GLA inh pH 4.5, GAA glycogen mod, GAA inh)
Cc1ccc(Cl)cc1N1CCN(S(=O)(=O)c2ccc3[nH]c(=O)c(=O)[nH]c3c2)CC1	N370S GC 8.9µM
COc1ccc(-c2cnc(N)nc2-c2ccc(OCc3ccccc3)cc2O)cc1	none
N#CC(=C(/N)Sc1ccccc1N)/C(C#N)=C(\N)Sc1ccccc1N	none (no result: GLA inh pH 4.5, GAA glycogen mod, GAA inh)
O=C(O)c1cccc(N/N=C/c2cccc3ccccc23)c1	GAA glycogen mod 32µM (no result: GLA inh pH 4.5, GAA inh, aGal spleen mod, GAA spleen mod)
OCCNc1nc(Nc2ccccc2)nc(Nc2ccccc2)n1	N370S GC 11µM
COc1cc(/C=C/c2cc(C(=O)O)c3ccccc3n2)cc(OC)c1O	GAA glycogen mod 14µM
O=C(c1cccc2ccccc12)N1CCCCC1	none (no result: GLA inh pH 4.5, GAA inh, aGal spleen mod, GAA spleen mod)
O=C(NNS(=O)(=O)c1ccccc1)c1cc2cc3ccccc3nc2s1	GAA glycogen mod 22µM
CC1=Nc2cccc3cccc(c23)N1	GAA glycogen mod 14µM
COc1ccc(OCCn2cc(/C(N)=N/O)c3ccccc32)cc1	GAA glycogen mod 12µM, GAA inh inconclusive
Nc1ncnc2c1ncn2[C@@H]1O[C@H](C(=O)N2CCN(CC(=O)Nc3cccc4c3CNC4=O)CC2)[C@@H](O)[C@H]1O	none (no result: GLA inh pH 4.5, GAA glycogen mod, GAA inh)
Cc1cc(-c2ccc(N=Nc3cc(S(=O)(=O)O)c4ccccc4c3N)c(C)c2)ccc1N=Nc1cc(S(=O)(=O)O)c2ccccc2c1N	N370S GC inconclusive (no result: GLA inh pH 4.5, GAA glycogen mod, GAA inh)
CNc1ncnc2ccc(-c3cccc(OC)c3)cc12	N370S GC 8.9µM (no result: GLA inh pH 4.5, GAA glycogen mod, GAA inh)
CC(/C=C/C(=O)NO)=C\[C@@H](C)C(=O)c1ccc(N(C)C)cc1	N370S GC 18µM! (no result: GAA glycogen mod, GAA inh)
CCCCCN(CCCCC)C(=O)[C@H](CCC(=O)O)NC(=O)[C@H](Cc1ccc(OP(=O)(O)O)cc1)NC(C)=O	none (no result: GLA inh pH 4.5, GAA glycogen mod, GAA inh)
O=C(N/N=C/c1ccc(O)cc1)c1cccc(N/N=C/c2ccc(O)cc2)c1	GAA glycogen mod 25µM
CNc1ccc(C(=O)Oc2cc(O/N=[N+](\[O-])N(C)C)c([N+](=O)[O-])cc2[N+](=O)[O-])cc1	none (no result: GLA inh pH 4.5, GAA glycogen mod, GAA inh)
Cc1ccc2sc(N(CCCN(C)C)C(=O)c3ccc(S(=O)(=O)N(C)C4CCCCC4)cc3)nc2c1C	N370S GC 20µM (no result: GLA inh pH 4.5, GAA glycogen mod, GAA inh, aGal spleen mod, GAA spleen mod)
Oc1ccc(Br)cc1C=Nc1cccn2cc(-c3ccccc3)nc12	GAA glycogen mod inconclusive, N370S GC 4.5µM
